{
  "source": "PubChem BioAssay (NCI)",
  "note": "The panel holds about 83,000 compounds, 20% with a hit somewhere; the sample as a whole holds those more often.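 Percent growth is the endpoint: 0 to 100 indicates growth inhibition (40 means 60% inhibition), 0 means no net growth, and negative values indicate cell death.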 The source made the active and inactive calls. The calls were made as follows: active = growth percent below 10; inactive = the rest.",
  "data": [
    {"tested_on": "UACC-257 melanoma", "assay": "NCI-60 one-dose screen, 48 h (100 = growth as untreated, 0 = no growth, -100 = all killed)", "conditions": "10 µM unless noted", "values": [
      {"smiles": "CNc1sc(S(=O)(=O)NC)nc1S(=O)(=O)c1ccc(C)cc1", "growth": "100% (inactive)"},
      {"smiles": "COc1cccc(N2CCN(C3=C(Cl)C(=O)c4ncccc4C3=O)CC2)c1", "growth": "70.2% (inactive)"},
      {"smiles": "O=C1[C@@H]2Cc3c([nH]c4ccccc34)[C@@H](c3ccc(Cl)cc3)N2C(=O)CN1C1CCN(Cc2ccccc2)CC1", "growth": "75.8% (inactive)"},
      {"smiles": "CC(=O)OCCCCN1C=C/C(=C\\C(=O)n2ccc3ccccc32)c2ccccc21", "growth": "112% (inactive)"},
      {"smiles": "CN1CCN(c2ccc(Nc3nc(NCCNS(=O)(=O)c4ccc5ccccc5c4)c4sccc4n3)cc2)CC1", "growth": "65.7% (inactive)"},
      {"smiles": "CC1=C(C)C(=O)C(Nc2ccc3c(c2)OCCO3)=C(Br)C1=O", "growth": "102% (inactive)"},
      {"smiles": "C=C(C)[C@@H]1CC[C@]2(C(=O)NC3CCCCC3)CC[C@]3(C)[C@H](CC[C@@H]4[C@@]5(C)CC[C@H](N)C(C)(C)[C@@H]5CC[C@]43C)[C@@H]12", "growth": "105% (inactive)"},
      {"smiles": "CCOC(=O)c1c(NC(=O)c2ccc(C(F)(F)F)cc2)sc2c3c(ccc12)OCN(C)C3", "growth": "71.6% (inactive)"},
      {"smiles": "C#CCN(C)CCCOc1ccc(NCc2ccc(/C=C/C(=O)NO)cc2)cc1Cl", "growth": "21% (inactive)"},
      {"smiles": "COc1cc(/C=N\\NC(=O)c2ccc3nc(-c4ccc(Br)cc4)[nH]c3c2)cc(OC)c1OC", "growth": "33.1% (inactive)"},
      {"smiles": "C=C1CCc2nc(SCC(=O)O)ccc2N1", "growth": "105% (inactive)"},
      {"smiles": "CN1CCC[C@]2(C)[C@H]3CC[C@@H]4[C@@H]5[C@H]6OC[C@@]5(CCC6(C)C)CC[C@@]4(C)[C@]3(C)CC[C@H]2C1(C)C", "growth": "107% (inactive)"},
      {"smiles": "C=C(C=O)[C@@H]1CC[C@]2(C(=O)O)CC[C@]3(C)C(CC[C@@H]4[C@@](C)(CCC#N)[C@H](C(=C)C=O)CC[C@]43C)[C@@H]12", "note": "(stereo partly drawn)", "growth": "12.4% (inactive)"},
      {"smiles": "NCCNC(=O)c1cccc(COc2ccccc2NC(=O)c2cc(Cl)c(Cl)[nH]2)c1", "growth": "98.9% (inactive)"},
      {"smiles": "COc1ccc(C2c3[nH]c4ccc(Cl)cc4c3CCN2c2oc(CO)nc2C#N)cc1", "note": "(stereo not drawn)", "growth": "67.5% (inactive)"},
      {"smiles": "CN(C)c1ccc(-c2cc(-c3c[nH]c4ccccc34)nc(N)c2C#N)cc1", "growth": "56.9% (inactive)"},
      {"smiles": "COc1ccccc1/C=C1\\Oc2ccc(O)c(O)c2C1=O", "growth": "101% (inactive)"},
      {"smiles": "CCCCCc1ccc(S(=O)(=O)Nc2cc(-c3csc(N)n3)ccc2OC)cc1", "growth": "107% (inactive)"},
      {"smiles": "O=C(O)c1ccc(-n2c(=O)n(-c3cccc(C(F)(F)F)c3)c(=O)c3cc(-c4ccc(F)cc4F)ccc32)cc1", "growth": "-1.96% (active)"},
      {"smiles": "Nn1c(=O)n(-c2cccc(C(F)(F)F)c2)c(=O)c2cc(-c3ccc(F)cc3F)ccc21", "growth": "-8.9% (active)"},
      {"smiles": "CCCCN1C(=O)/C(=c2\\sc3n(c2=O)C2C(NN=3)N(CC)C(=O)N2CC)c2cc(C)ccc21", "note": "(stereo not drawn)", "growth": "98.7% (inactive)"},
      {"smiles": "CC(C)[C@H]1c2[nH]c3ccccc3c2C[C@H]2C(=O)N(CCCCCCC(=O)NO)CC(=O)N12", "growth": "57.7% (inactive)"},
      {"smiles": "O=C(N/N=C\\c1ccc(F)cc1)c1ccc2nc(-c3ccc(Br)cc3)[nH]c2c1", "growth": "74.5% (inactive)"},
      {"smiles": "NC1[C@H]2CN(c3cnc(C(=O)Nc4cc(F)cc5cccnc45)cn3)C[C@@H]12", "note": "(stereo partly drawn)", "growth": "97.7% (inactive)"},
      {"smiles": "Cc1ccsc1[C@H]1c2[nH]c3ccccc3c2C[C@H]2C(=O)N(CCCCCCC(=O)NO)CC(=O)N12", "growth": "76% (inactive)"},
      {"smiles": "CC(=O)N(O)CCCCCNC(=O)CCC(=O)N(O)CCCCCNC(=O)CCC(=O)N(O)CCCCCN(CCCCCCCCCC[P+](c1ccccc1)(c1ccccc1)c1ccccc1)CCCCCCCCCC[P+](c1ccccc1)(c1ccccc1)c1ccccc1", "growth": "-10.9% (active)"},
      {"smiles": "O=c1nc(Nc2ccc([N+](=O)[O-])cc2O)sc2ccccc12", "growth": "65% (inactive)"},
      {"smiles": "Cc1cc2nc(C(Cl)Cl)nc(-c3ccc(S(=O)(=O)N(C)C)cc3)n2n1", "growth": "87% (inactive)"},
      {"smiles": "C/C(CC1(O)C(=O)Nc2ccccc21)=N\\O", "note": "(stereo not drawn)", "growth": "105% (inactive)"},
      {"smiles": "C[C@]12CC[C@H]3[C@@H](CC=C4C[C@@H](O)CC[C@@]43C)[C@@H]1CC[C@@H]2[C@](C)(O)CCc1cccnc1", "growth": "53.8% (inactive)"},
      {"smiles": "O=C(CSc1nnc(-c2cccs2)n1-c1ccccc1)Nc1ccccc1F", "growth": "95.3% (inactive)"},
      {"smiles": "CC(=C(c1ccc(OCCCN(C)C)cc1)c1ccc(OCCCN(C)C)cc1)c1ccc(Cl)cc1", "growth": "100% (inactive)"},
      {"smiles": "O=C(CSc1nc2ccccc2c(=O)n1-c1ccc(Cl)c(Cl)c1)Nc1ccc(S(=O)(=O)Nc2ccc(Cl)nn2)cc1", "growth": "93.5% (inactive)"}
    ]}
  ]
}
